Screening data (PubChem)
This is a sample that favours compounds with a hit; in the whole collection about 1.2% have one here.
KAT2A inh = qHTS Assay for Inhibitors of GCN5L2; GCN5L2 HAT assay, ThioGlo1 CoA-SH fluorescence; Potency, µM (series often up to 58.9 µM), hits mostly inhibitors; AID 504327, 2011; Histone acetyltransferase KAT2A (Homo sapiens), Q92830; actives 0.21% (n = 390,000)
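Preincubate 20nM GCN5L2 with compound 15 min, RT → add 50uM ThioGlo1 + 75uM H3(1-25) + 70uM acetyl-CoA → read fluorescence 0 and 20 min. Primary qHTS; fluorescent artifacts likely.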
PI5P4K alpha inh = qHTS for Inhibitors of phosphatidylinositol 5-phosphate 4-kinase (PI5P4K); Phosphatidylinositol 5-phosphate 4-kinase type-2 alpha (Homo sapiens), P48426; PI5P4Kalpha enzyme, ADP-Glo luminescence, 60 min; active compounds read low; max response, %; actives 1.2% (n = 330,000); AID 652105, 2013; active means max response of -50% or lower; inconclusive means between -30% and -50%; inactive means -30% or higher; further: value at the top dose of about 77 µM
Target sequence (P48426 whole entry, looked up): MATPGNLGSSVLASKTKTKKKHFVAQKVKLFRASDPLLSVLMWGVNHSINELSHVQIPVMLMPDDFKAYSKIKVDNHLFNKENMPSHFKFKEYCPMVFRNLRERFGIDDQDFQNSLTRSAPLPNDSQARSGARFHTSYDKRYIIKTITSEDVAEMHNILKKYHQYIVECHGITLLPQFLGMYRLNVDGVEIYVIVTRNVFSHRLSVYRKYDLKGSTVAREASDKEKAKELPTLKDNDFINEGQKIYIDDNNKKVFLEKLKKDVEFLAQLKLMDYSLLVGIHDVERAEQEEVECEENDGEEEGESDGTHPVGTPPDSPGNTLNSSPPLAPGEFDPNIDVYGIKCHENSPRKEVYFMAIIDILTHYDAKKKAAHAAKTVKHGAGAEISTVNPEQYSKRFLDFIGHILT
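qHTS, 1536-well: enzyme/substrate mix, compound by pin tool, 5 microM ATP final; RT 60 min; ADP-Glo reagents 1 (45 min) then 2 (30 min); luminescence.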
PI4K2A block = qHTS for small molecular inhibitors of PI4K2A. Phosphatidylinositol 4-kinase type 2-alpha (Homo sapiens), Q9BTU6. purified PI4K2A, ADP-Glo luminescence, 1 h; active compounds read low. activity change, negative = inhibition, % at 76.9 µM. actives 0.13% (n = 420,000). AID 1346378, 2018; in the data active means activity change below about -50%; inconclusive means mostly about -30% to -49%
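PI4K2A activity was measured by ADP-Glo luminescence: enzyme (4 ug/mL stock) and phosphatidylinositol (1.2 mM stock) in Tris pH 7.5/MgCl2/EGTA/Triton X-100 buffer were reacted with ATP (300 microM stock) for one hour at ambient temperature.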
Pin1 inhibitor = qHTS Assay to Find Inhibitors of Pin1. Peptidyl-prolyl cis-trans isomerase NIMA-interacting 1 (Homo sapiens), Q13526. actives 0.009% (n = 390,000). AID 504891, 2011. Pin1 FP peptide displacement, HiFluor488, 10 min. Potency, µM (top dose mostly 115 µM), actives largely listed as inhibitors; active means well fitted inhibition curve with a large enough effect in the polarisation, with a control signal flat, not every such curve was filed as active; inconclusive means small, poorly fitted or top-dose-only effect, or effect the other way, or a change in a side signal; inactive means no such curve, though single readings can be large or run the other way; the % refers to the polarisation
RGS12 GoLoco inh = qHTS Assay for Inhibitors of RGS12 GoLoco Motif Activity (Red Fluorophore); Guanine nucleotide-binding protein G(i) subunit alpha-1 (Homo sapiens), P63096; Gai1:RGS12 GoLoco peptide FP, rhodamine, 10 min; Potency, µM (series often up to 61.6 µM), actives largely listed as inhibitors; actives 0.44% (n = 230,000); active means well fitted inhibition curve with a large enough effect, not every such curve was filed as active; inactive means no such curve, though single readings can be large or run the other way; further: nearly all actives have a fitted effect of over 30% in size
Target sequence (P63096 whole entry, looked up): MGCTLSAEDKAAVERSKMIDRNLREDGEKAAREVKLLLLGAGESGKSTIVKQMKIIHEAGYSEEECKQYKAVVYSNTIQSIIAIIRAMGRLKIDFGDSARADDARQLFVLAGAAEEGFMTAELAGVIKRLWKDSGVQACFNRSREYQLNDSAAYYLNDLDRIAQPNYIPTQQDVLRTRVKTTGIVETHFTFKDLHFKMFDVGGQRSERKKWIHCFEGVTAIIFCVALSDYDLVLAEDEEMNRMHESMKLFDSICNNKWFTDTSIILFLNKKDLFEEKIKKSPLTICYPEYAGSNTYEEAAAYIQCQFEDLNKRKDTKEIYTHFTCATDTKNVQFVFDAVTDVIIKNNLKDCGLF
Tb PGK inh = qHTS Assay to Find Inhibitors of Phosphoglycerate Kinase; Phosphoglycerate kinase, glycosomal (Trypanosoma brucei brucei), P07378; PGK/GAPDH coupled, Kinase-Glo luminescence, 60 min; Potency, µM (titrated, usually from 57.5 µM), most hits filed as inhibitors; actives 0.043% (n = 380,000); AID 602233, 2012; further: nearly all actives have a fitted effect of over 60% in size
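Luminescent ATP detection (Kinase-Glo Plus) follows a 60-minute room-temperature incubation, with wells lacking PGK as controls. Buffer: 100 mM TEA (pH 7.6), 5 mM MgCl2, 0.01% Tween-20. Coupling enzyme GAPDH (100 nM final) supplies unstable 1,3-BPG in-well.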
Numbers stand for hits; - = inactive; ? = inconclusive; . = not tested or not shown; ! = a repeat was not active; [ ] = another dose, or the depositor's remark. Unless noted, the call rests on the fitted dose curve; in most records, active means well fitted curve in the direction sought with a large enough effect; inconclusive means small, poorly fitted or top-dose-only effect, or another doubt; inactive means no such curve, though single readings can be large; an effect the other way counts as inactive or inconclusive.

SMILES | KAT2A inh | PI5P4K alpha inh | PI4K2A block | Pin1 inhibitor | RGS12 GoLoco inh | Tb PGK inh
C[C@@H]1NCCc2cc(O)c(O)cc21 | - | - | - | ? | 3.55µM | -
N=C1/C(=C\c2ccc(OC(=O)c3ccccc3Cl)cc2)C(=O)N=C2SC(N3CCOCC3)=NN12 | ? | -67.1 | - | ? | . | -
O=c1cc(-c2ccc(O)c(O)c2)oc2cc(O)cc(O)c12 | - | -95 | - | ? | - | ?
CCCCCCCC/C=C\CCCCCCCC(=O)OC[C@@H](COP(O)(O)=S)OC | 5.01µM | . | . | . | . | .
CCOC(=O)COc1ccc(/C=C2\C(=O)NC(=S)N(c3ccc(OC)cc3)C2=O)cc1OC | - | -56 | - | - | . | -
COc1cc(/C=C2/C(=O)NC(=O)N(c3ccc(C)cc3)C2=O)cc(OC)c1OC | - | - | - | - | - | -
O=C1NC(=O)C(=Cc2ccc(SC3CCCCC3)o2)C(=O)N1 | - | -75 | - | - | - | ?
CCOC(=O)c1cc(C)sc1/N=C/C1C(=O)NC(=S)NC1=O | - | ? | ? | - | - | -
O=c1c2ccccc2nc(CSc2ncnc3nc[nH]c23)n1-c1ccccc1 | - | . | - | - | - | -
COc1ccc(/C=N/N=C(/N)N[N+](=O)[O-])c(OC)c1 | - | - | - | - | - | -
CC(=O)OC1(c2ccccc2)CC(C(C)(C)C)CN(C(C)(C)C)C1 (stereo not drawn) | - | - | - | - | - | -
C=CCN1C(=O)NC(=O)/C(=C/c2ccoc2)C1=O | - | -68.7 | - | ? | - | ?
COc1cc(C=C2C(=O)NC(=O)NC2=O)ccc1O | - | - | ? | ? | - | -
Cn1cccc1/C=C1/C(=O)NC(=O)N(Cc2ccccc2)C1=O | - | -65.8 | - | ? | - | -
CN1C(=S)CN=C(c2ccccc2)c2cc(Cl)ccc21 | - | . | - | . | . | .
Cc1ccc(N2C(=O)NC(=O)/C(=C/c3ccoc3)C2=O)cc1 | - | -82.9 | - | ? | - | 11.2µM
NC(=S)/N=C/c1c(O)[nH]c(=O)[nH]c1=O | - | -59.8 | - | ? | - | -
CCCCCCCCCCCCCCOS(=O)(=O)O | 8.91µM | . | . | . | . | .
CCC1(CC)C(=O)NC(=O)N(C)C1=O | - | . | . | . | . | .
Cc1cc(NC(=O)COC(=O)c2c(C)nn(Cc3ccccc3Cl)c2C)no1 | - | - | - | - | - | -
COC(=O)C1=C(c2ccc(OC(F)(F)F)cc2)C[C@@H]2CC[C@H]1N2C(=O)NC1CC1 | - | - | - | - | . | -
O=C(O)CCn1cc(C=C2C(=O)NC(=S)NC2=O)c(-c2cccc(Cl)c2)n1 | - | -86.3 | - | - | - | -
O=C(N/N=C/c1c(O)n(CCc2ccccc2)c(=O)[nH]c1=O)c1ccccc1 | - | -76.7 | - | - | - | -
O=C(N/N=C/c1c(O)n(Cc2ccco2)c(=O)[nH]c1=O)c1ccccc1O | - | -82.7 | - | - | - | -
CCCCCCCCN=Cc1c(O)[nH]c(=O)[nH]c1=O | - | - | - | - | - | -
SMILES | KAT2A inh | PI5P4K alpha inh | PI4K2A block | Pin1 inhibitor | RGS12 GoLoco inh | Tb PGK inh
Cc1ccc(C[N+](C)(C)C)o1 | 14.1µM! | . | . | . | - | .
CCOC(=O)c1c(/N=C/C2C(=O)NC(=S)NC2=O)sc2c1CCC2 | - | -78.5 | - | ? | - | -
CCN(CC)c1ccc(/C=C2/C(=O)NC(=O)N(CC3CCCO3)C2=O)cc1 (stereo not drawn) | - | - | ? | ? | - | -
CCN(CC)C(=O)c1ccc2c(c1)C1C=CCC1C(C(=O)O)N2 (stereo not drawn) | - | ? | - | ? | . | 17.8µM
CC(C)c1ccc(-n2c(O)c(/C=N/NC(=O)c3ccccc3O)c(=O)[nH]c2=S)cc1 | - | -64.8 | - | - | - | -
CCCN1CCc2cc(O)cc3c2[C@H]1Cc1ccc(O)c(O)c1-3 | - | ? | - | ? | . | -
CCN1C(=O)NC(=O)/C(=C\c2cn(CC(=O)O)c3ccccc23)C1=O | - | . | . | . | . | .
Cc1ccccc1N1C(=O)/C(=C/c2ccco2)C(=O)NC1=S | 2.2µM | . | . | . | . | .
C[C@@H]1O[C@H](OC2[C@@H](O)[C@H](O)C(O)[C@H](O)[C@H]2O)[C@@H](N)C[C@@H]1N=C(N)C(=O)O (stereo partly drawn) | . | . | . | . | -[14.2 µM] | .
C=CCc1cc(C=C2C(=O)N(C)C(=O)N(C)C2=O)cc(OCC)c1OCc1ccccc1 | - | -55 | - | - | - | -
CCC(C)N1C(=O)/C(=C/c2ccc3c(c2)CCN3CCCCl)C(=O)NC1=S (stereo not drawn) | - | -66.8 | - | ? | - | -
Cc1ccc2c(c1Cl)NC(C(=O)O)C1CC(Sc3ccccc3[N+](=O)[O-])C(Cl)C21 (stereo not drawn) | - | ? | - | ? | - | -
Cc1cc(SCc2sc(-c3ccc(C(F)(F)F)c(F)c3)nc2C)ccc1OCC(=O)O | 32µM | . | . | . | - | .
O=C1NC(=S)NC(=O)C1=Cc1ccc(Br)s1 | ? | -85 | - | - | . | -
O=c1oc2cccnc2n1CCS(=O)(=O)c1ccc(F)cc1 | - | - | - | - | - | -
CCCCCCCCOC(=O)c1ccccc1C(=O)OCCCCCCCC | - | . | . | . | - | .
O=C1NC(=O)N(c2cccc(Br)c2)C(=O)/C1=C/c1ccsc1 | - | -64.5 | - | ? | - | -
CCN(CC)CCN=Cc1c(O)n(CCc2ccccc2)c(=O)[nH]c1=O | - | - | - | ? | - | -
N#CC1c2ccccc2-n2nncc2CN1S(=O)(=O)c1ccc(Cl)cc1 (stereo not drawn) | . | - | - | - | . | -
CCN(CC(=O)Nc1ccc(C#N)c(Cl)c1)CC(=O)NC1CCS(=O)(=O)C1 (stereo not drawn) | - | - | - | - | . | -
Cc1cc(/C=C2\C(=O)NC(=S)N(C)C2=O)c(C)n1C1CCCCC1 | - | - | - | ? | - | -
COc1ccc(NP2(=O)OCC(C)(N)CO2)cc1 (stereo not drawn) | . | - | - | - | . | -
O=c1[nH]c2ccccc2n1C1CCN(Cc2ccc(-c3[nH]c4cc5ncnc5cc4nc3-c3ccccc3)cc2)CC1 | - | - | - | . | . | .
CCOc1ccc(/C=C2/C(=O)NC(=O)N(CCc3ccc(F)cc3)C2=O)cc1 | - | -54.9 | - | - | - | -
CCOc1ccc(N2C(=O)/C(=C/c3ccco3)C(=O)NC2=S)cc1 | 22µM | -82 | -81 | ? | . | ?
CCOc1ccc(N2C(=O)/C(=C\c3cccs3)C(=O)NC2=S)cc1 | - | -64 | - | ? | - | -
Cc1ccc(/C=C2/C(=O)NC(=O)N(C)C2=O)cc1 | - | - | - | - | - | -
